{
  "source": "PubChem BioAssay (EPA / NIEHS)",
  "note": "Where “and” joins values, the source holds several entries; their conditions need not be identical. Identical values can stand only once. Calls of active or inactive are those of the source. How the source made its calls: active means hit-call score of the fitted dose curve at least 0.9, where 1 is the maximum; inactive means score below 0.9.",
  "data": [
    {"experiment": "BSK_3C_uPAR: BioMAP Diversity Plus: 3C Assay for Urokinase-type plasminogen activator receptor (uPAR) Biomarker Activity (AID 2282998)", "conditions": "BioMAP 3C HUVEC, uPAR biomarker ELISA; actives raise or lower the signal", "procedure": "BSK_3C is a cell-based, multiplexed-readout assay that uses umbilical vein endothelium, a human vascular primary cell, with measurements taken at 24 hours after chemical dosing in a 96-well plate.BSK_3CAR is an assay component measured in the BSK_3C assay. It measures uPAR antibody related to regulation of gene expression using ELISA technology.Data from the assay component BSK_3CAR was analyzed into 1 assay endpoint. This assay endpoint, BSK_3CAR, was analyzed with bidirectional fitting relative to DMSO as the negative control and baseline of activity. Using a type of binding reporter, gain or loss-of-signal activity can be used to understand changes in the signaling as they relate to the gene PLAUR. Furthermore, this assay endpoint can be referred to as a primary readout, because this assay has produced multiple assay endpoints where this one serves a signaling function. To generalize the intended target to other relatable targets, this assay endpoint is annotated to the cytokine intended target family, where the subfamily is plasmogen activator.\nThe levels of cell surface (or secreted, indicated by the prefix \"s\") biomarker endpoints were measured by ELISA. Overt cytotoxicity to cells in confluent adherent cultures (all systems other than the BT system) was assessed by measuring total protein levels using sulforhodamine B (SRB) staining in parallel cultures at the time of biomarker measurements, indicated as SRB endpoints. For proliferation assays for adherent cell types, individual cell types are cultured at sub-confluence and relative cell numbers quantified by SRB staining at time points optimized for each system (48 h: 3C and CASM3C systems; 72 h: BT and HDF3CGF systems; 96 h: SAg system). SRB was performed by staining cells with 0.1% SRB after fixation with 10% TCA and reading wells at 560 nm.Viability and proliferation of PBMC (T cells) was quantified by Alamar Blue reduction for the SAg and BT systems. For PBMC viability (referred to as PBMC Cytotoxicity within the assay endpoint names), cells were plated (75,000/well in a 96-well plate) and then chemical samples added for 1 h before addition of activators, SEB and TSST-1 (20 ng/mL final concentration each). Cells were incubated for 90 h. Then, Alamar Blue (20 uL/well) (Invitrogen, Cat DAL1100) was added for 6 h, and the plates were read with a fluorescence microplate reader at 546/580 nm (excitation/emission). For PBMC proliferation, cells were plated and activated as above but incubated for only 16 h prior to addition of Alamar Blue. Plates were read after 6 h.", "values": [
      {"compound": "Cc1cccc2c1ccc1ccccc12", "outcome": "inactive"},
      {"compound": "OCC(CO)(CBr)CBr", "outcome": "inactive"},
      {"compound": "Oc1c(Cl)cc(Cl)cc1Sc1cc(Cl)cc(Cl)c1O", "AC50": "3.97 µM (active) and 7.82 µM (active)"},
      {"compound": "O=C(c1ccccc1)c1ccccc1", "outcome": "inactive"},
      {"compound": "O=C(O)C(F)(F)OC(F)(F)C(F)(F)OC(F)(F)C(F)(F)OC(F)(F)C(F)(F)C(F)(F)C(F)(F)F", "AC50": "21.3 µM (active) and 23 µM (active)"},
      {"compound": "COc1cccc(O)c1", "outcome": "inactive"},
      {"compound": "COc1cc(OC)nc(NC(=O)NS(=O)(=O)Nc2ccccc2C(=O)N(C)C)n1", "outcome": "inactive"},
      {"compound": "Cc1ccc(N=Nc2c(O)ccc3ccccc23)c(C)c1", "outcome": "inactive"},
      {"compound": "CC[N+](CC)(CC)Cc1ccccc1", "outcome": "inactive"},
      {"compound": "CS(=O)(=O)c1ccc([C@@H](CC2CCCC2)C(=O)Nc2cnccn2)cc1Cl", "outcome": "inactive"},
      {"compound": "O=C1NS(=O)(=O)c2ccccc21", "outcome": "inactive"},
      {"compound": "O=C(O)CCC(F)(F)C(F)(F)C(F)(F)C(F)(F)C(F)(F)F", "outcome": "inactive"},
      {"compound": "Oc1cc2ccccc2cc1O", "outcome": "inactive"},
      {"compound": "CCOC(=O)CN[C@@H](C(=O)N1CC[C@H]1C(=O)NCc1ccc(/C(N)=N/O)cc1)C1CCCCC1", "outcome": "inactive"},
      {"compound": "CCCCC(CC)C(=O)O", "note": "(stereo not given)", "outcome": "inactive"},
      {"compound": "O=P(O)(O)CCC(F)(F)C(F)(F)C(F)(F)C(F)(F)C(F)(F)C(F)(F)C(F)(F)C(F)(F)F", "outcome": "inactive"},
      {"compound": "O=C1c2ccc(O)c(O)c2C(=O)c2c(O)ccc(O)c21", "AC50": "8.14 µM (active)"},
      {"compound": "Cc1ccc(C(=O)c2ccccc2)cc1", "outcome": "inactive"},
      {"compound": "C=COC(=O)C(C)(C)CCCCCC", "AC50": "31.3 µM (active)"},
      {"compound": "CCCCCCCCCCCC", "outcome": "inactive"},
      {"compound": "O=P(O)(O)CCC(F)(F)C(F)(F)C(F)(F)C(F)(F)C(F)(F)C(F)(F)F", "outcome": "inactive"},
      {"compound": "OCC(F)(F)C(F)(F)C(F)(F)C(F)(F)C(F)(F)C(F)(F)C(F)(F)C(F)(F)C(F)(F)C(F)(F)C(F)(F)F", "outcome": "inactive"},
      {"compound": "CCCCCc1ccc(O)cc1", "AC50": "13.8 µM (active)"},
      {"compound": "O=S(=O)(O)C(F)(F)C(F)(F)C(F)(F)C(F)(F)C(F)(F)C(F)(F)C(F)(F)C(F)(F)C(F)(F)C(F)(F)F", "AC50": "24.6 µM (active) and 13.3 µM (active)"},
      {"compound": "C=CC(=O)OCCC(F)(F)C(F)(F)C(F)(F)C(F)(F)C(F)(F)C(F)(F)C(F)(F)C(F)(F)F", "outcome": "inactive"},
      {"compound": "COCN(COC)c1nc(N(COC)COC)nc(N(COC)COC)n1", "outcome": "inactive"},
      {"compound": "CCC(C)c1ccccc1O", "note": "(stereo not given)", "outcome": "inactive"},
      {"compound": "CCCCC=O", "outcome": "inactive"},
      {"compound": "CCCCCCCCCCCCCCC", "outcome": "inactive"},
      {"compound": "CC(C)(C)c1ccc(O)c(O)c1", "outcome": "inactive"},
      {"compound": "O=C(CCCN1CCC(O)(c2ccc(Cl)cc2)CC1)c1ccc(F)cc1", "AC50": "20 µM (active)"},
      {"compound": "CCCCc1oc2ccccc2c1C(=O)c1cc(I)c(OCCN(CC)CC)c(I)c1", "AC50": "6.63 µM (active)"},
      {"compound": "N=C(N)c1ccc(OCCCCCOc2ccc(C(=N)N)cc2)cc1", "AC50": "7.78 µM (active)"},
      {"compound": "CCCCCCCCCCCCOS(=O)(=O)O", "outcome": "inactive"},
      {"compound": "NC(=NCCCCCCN=C(N)/N=C(\\N)Nc1ccc(Cl)cc1)/N=C(\\N)Nc1ccc(Cl)cc1", "AC50": "2.61 µM (active)"},
      {"compound": "CCCCCCCCCCCCCCCCCC[N+](C)(C)Cc1ccccc1", "AC50": "0.35 µM (active)"},
      {"compound": "O=C(NO)c1ccccc1", "outcome": "inactive"},
      {"compound": "C=CC(C)(CCC=C(C)C)OC(C)=O", "note": "(stereo not given)", "AC50": "31.5 µM (active)"},
      {"compound": "CCCCC(CC)C(=O)OCCOCCOCCOCCOC(=O)C(CC)CCCC", "note": "(stereo not given)", "outcome": "inactive"},
      {"compound": "CC(=O)Nc1ccc(O)cc1", "outcome": "inactive"}
    ]}
  ]
}
